Source: PubChem
Only some compounds are listed: those with a hit (about 1.6% of all), similar ones and a draw of the others.
RAD54 branch: inhibitors of human RAD54 branch migration, primary screen, biochemical, fluorescence, single point. DNA repair and recombination protein RAD54-like (Homo sapiens), Q92698. RAD54 Holliday junction branch migration, FAM/BHQ fluorescence. inhibition, % at 10.4 µM. 360,000 compounds, 0.14% hits. AID 602329, 2012;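 active means mean normalized replicate activity at least 40 and at least half of replicates scoring 40 or more; inconclusive means only one of the two criteria met; inactive means mean below 40 and under half of replicates reaching 40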;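 further: 0% = median of neutral control wells and 100% = median of positive control wells; inhibitors cause a drop in the FAM fluorescence signal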
N-glyco inh: increase of ERlucT glycosylation luciferase signal, primary screen, N-linked glycosylation inhibitor project, D54 ERlucT cells, luminescence, set 2; D54 ERlucT glycosylation luciferase reporter, 24 h; percent of 100 nM tunicamycin response; reporter increase, % at 12.5 µM; 360,000 compounds, 0.23% hits; AID 588692, 2011;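 active means mean luciferase reporter signal, scaled so untreated is 0 and the glycosylation-blocking control 100, at or above a set limit in every replicate; inconclusive means mean reaches the limit but not every replicate does; inactive means mean below the limit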;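 further: luciferase carries N-glycosylation sites so blocking glycosylation raises the light; 0% = median of neutral control wells and 100% = median of 100 nM tunicamycin wells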
Myeloid diff 2: induction of myeloid progenitor differentiation, primary screen, cell-based, flow cytometry, MLPCN library; 360,000 compounds, 1% hits; calls only at 10 µM; ER-HoxA9 myeloid progenitors, lysozyme-GFP differentiation; AID 624256, 2012;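 active means normalized GFP-positive differentiation at or above the plate's own cutoff, the solvent-only control mean plus 3 SD; inconclusive means no clear call, values can overlap the other calls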;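 further: cells exposed to compound for four days before flow analysis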
ABCB6 inh MLPCN: ABCB6 transporter inhibitors, primary screen, K562-ABCB6 cells, flow cytometry, MLPCN library | K562-ABCB6 porphyrin accumulation, 1 h; active compounds read low | fluorescence ratio to DMSO, % at 10 µM | 360,000 compounds, 0.19% hits;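 active means fluorescence ratio to DMSO below 75%, the collection mean minus 3 SD; inconclusive means too few cells collected in the well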;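 further: signal is porphyrin accumulated inside mitochondria; 100% equals median channel fluorescence of DMSO control wells; lower ratio means ABCB6 inhibition with less porphyrin fluorescence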
Target sequence (Q9NP58 whole entry, looked up): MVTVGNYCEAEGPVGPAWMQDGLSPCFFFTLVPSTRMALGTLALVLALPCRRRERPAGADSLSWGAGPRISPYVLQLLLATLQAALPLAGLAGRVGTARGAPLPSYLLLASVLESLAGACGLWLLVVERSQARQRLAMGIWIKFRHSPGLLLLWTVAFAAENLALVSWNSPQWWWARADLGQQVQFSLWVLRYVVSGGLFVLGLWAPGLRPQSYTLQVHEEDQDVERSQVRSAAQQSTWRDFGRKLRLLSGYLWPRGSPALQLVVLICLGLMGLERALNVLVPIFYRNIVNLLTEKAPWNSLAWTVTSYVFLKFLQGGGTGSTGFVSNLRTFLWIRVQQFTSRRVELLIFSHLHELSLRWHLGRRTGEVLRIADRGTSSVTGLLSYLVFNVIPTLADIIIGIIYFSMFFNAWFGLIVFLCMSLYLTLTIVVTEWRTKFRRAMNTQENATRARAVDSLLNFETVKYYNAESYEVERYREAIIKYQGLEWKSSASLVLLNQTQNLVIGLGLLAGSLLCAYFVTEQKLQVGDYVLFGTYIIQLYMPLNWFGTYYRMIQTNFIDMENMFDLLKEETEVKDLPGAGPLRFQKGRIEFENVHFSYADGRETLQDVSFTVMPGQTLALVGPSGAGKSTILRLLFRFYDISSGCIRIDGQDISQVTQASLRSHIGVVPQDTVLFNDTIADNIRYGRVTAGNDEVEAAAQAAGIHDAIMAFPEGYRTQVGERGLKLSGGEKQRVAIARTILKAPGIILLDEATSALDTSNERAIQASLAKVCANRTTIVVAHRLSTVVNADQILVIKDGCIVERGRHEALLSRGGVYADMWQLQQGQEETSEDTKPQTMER
Vif imaging: HIV Vif self-association inhibitors, primary screen, imaging, HEK293T, single point | HEK293T cells, Vif self-association by quenched fluorescence, 24 h | inhibition, % at 7.49 µM | 340,000 compounds, 0.35% hits | AID 602346, 2012; in the data active means inhibition above about 50%, passing the limit was not always enough; inconclusive means no clear call, values can overlap the other calls; inactive means below about 31%
Myeloid diff CP1: inducers of myeloid progenitor differentiation, confirmation, cell-based, GFP/Mac1 flow cytometry, cherry pick 01; shares compounds with Myeloid diff 2; ER-HoxA9 myeloid progenitors, GFP/Mac1 double-positive flow; calls only; 2,300 compounds, 2% hits;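 active means share of green or green-and-red cells above 9 and 9% in run 1 or 4 and 3% in run 2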
GFP autofluor: compound fluorescence in myeloid differentiation counter-screen | shares compounds with Myeloid diff 2 | ER-HoxA9 myeloid progenitors, no estrogen, GFP autofluorescence flow cytometry; vehicle wells 0%, positive control 100% | fluorescence response, % (test concentration not listed) | 2,300 compounds, 7.4% hits;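 active means over 5% cells positive for green fluorescent reporter, or over 2% positive for both it and APC stain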;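 further: range taken on the double positive population between DMSO and positive control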
An asterisk follows results filed as active.

For O=C(C[C@H]1CC[C@@H]2[C@H](COC[C@@H](O)CN2C(=O)Nc2ccccc2)O1)NCc1ccncn1 the results were RAD54 branch 2.
For COc1cc(C(=O)NCCC(=O)NCc2c(F)cc(F)cc2F)cc(OC)c1OC the results were RAD54 branch 8, N-glyco inh 1, Myeloid diff 2 inactive, ABCB6 inh MLPCN 98, Vif imaging 3, Myeloid diff CP1 inactive and GFP autofluor 0.
For CCn1cc(C(=O)N2CCN(c3ccc([N+](=O)[O-])cc3)CC2)c(=O)c2ccc(C)nc21 the results were RAD54 branch 6, N-glyco inh 4, Myeloid diff 2 active, ABCB6 inh MLPCN 101, Vif imaging 7, Myeloid diff CP1 inactive and GFP autofluor 0.
Screening CCOc1cnn(-c2cc(Oc3ccc(C)cc3)ncn2)c(=O)c1Cl returned RAD54 branch 1, N-glyco inh 0, Myeloid diff 2 inactive, ABCB6 inh MLPCN 101 and Vif imaging 11.
For CCn1c(SCC(=O)Nc2nccs2)nnc1-c1ccc(C)cc1 the results were RAD54 branch 3, N-glyco inh 1, Myeloid diff 2 inactive, ABCB6 inh MLPCN 107 and Vif imaging -10.
`CCCCOc1ccc(OC(=O)Nc2cc(Cl)ccc2OC)cc1` gave RAD54 branch -4, N-glyco inh -1, Myeloid diff 2 inactive, ABCB6 inh MLPCN 94, Vif imaging -2, Myeloid diff CP1 active and GFP autofluor 0.
`C[C@H](O)[C@@H]1CN2CCc3c([nH]c4ccccc34)[C@@H]2C[C@@H]1N(C)C(=O)Nc1cccc2ccccc12` gave RAD54 branch 5, N-glyco inh 3, Myeloid diff 2 inactive, ABCB6 inh MLPCN 101, Vif imaging 26, Myeloid diff CP1 inactive and GFP autofluor 0.
Cc1cc(NCCCN2CCOCC2)n2nc(C)c(-c3ccc(F)cc3)c2n1 was read as RAD54 branch 4, N-glyco inh 7, Myeloid diff 2 inactive and ABCB6 inh MLPCN 98.
For C=CCn1c(C)c(C(C)=O)c(N2CCN(c3ccccc3)CC2)nc1=S the results were RAD54 branch -95, N-glyco inh 0, Myeloid diff 2 active, ABCB6 inh MLPCN 204, Vif imaging 41, Myeloid diff CP1 inactive and GFP autofluor 2.
Cc1cccc(NC(=O)c2cc(NC(=O)c3ccco3)ccc2Cl)n1 was read as RAD54 branch -19, N-glyco inh -2, Myeloid diff 2 inactive, ABCB6 inh MLPCN 96, Vif imaging 6, Myeloid diff CP1 inactive and GFP autofluor 0.
Screening COc1ccc(-n2c(=O)c(CCC(=O)N3CCN(c4ccccc4O)CC3)nc3ccccc32)cc1 returned N-glyco inh -1, Myeloid diff 2 inactive, ABCB6 inh MLPCN 91, Vif imaging -5, Myeloid diff CP1 inactive and GFP autofluor 6.7*.
CC(C)NC(=O)Nc1ccc2c(c1)C(=O)N([C@H](C)CO)C[C@@H](C)[C@@H](CN(C)CC1CCCCC1)OCCCC[C@H](C)O2 was read as RAD54 branch 3.
`CSc1ccc(C2C(C#N)=C(N)N(c3ccccc3)C3=C2C(=O)CCC3)cc1` (stereo unspecified) gave RAD54 branch 3, N-glyco inh -2, Myeloid diff 2 inactive, ABCB6 inh MLPCN 97 and Vif imaging -2.
`Clc1cc(Cl)cc(Nc2ccccc2CN(C/C=C/c2ccc3c(c2)OCO3)Cc2ccccc2)c1` gave RAD54 branch 0, N-glyco inh 0, Myeloid diff 2 inactive, ABCB6 inh MLPCN 93, Vif imaging 1, Myeloid diff CP1 inactive and GFP autofluor 0.
Cc1cc(C)cc(NC(=O)c2sc3nc4n(c(=O)c3c2C)CCC4)c1 was read as RAD54 branch 9, N-glyco inh -1, Myeloid diff 2 inactive, ABCB6 inh MLPCN 92 and Vif imaging -8.
Screening O=C(/C=C(\c1ccccc1)n1cncn1)c1ccccc1 returned N-glyco inh 5, Myeloid diff 2 inactive, ABCB6 inh MLPCN 98 and Vif imaging 0.
Screening CCNC(=O)C[C@@H]1CC[C@H]2[C@@H](COc3ccc(NC(=O)Nc4cccc(F)c4)cc3C(=O)N2C)O1 returned RAD54 branch -2.
For C[C@@H]1CCCCO[C@@H](CN(C)C(=O)c2ccncc2)[C@@H](C)CN([C@H](C)CO)C(=O)c2cc(NS(=O)(=O)c3ccc(F)cc3)ccc2O1 the results were RAD54 branch -2.
Screening Cc1cc(N2CCN(C(=O)c3[nH]c(C(F)(F)F)nc3-c3ccccc3)CC2)c2ccccc2n1 returned RAD54 branch 23, N-glyco inh 5, Myeloid diff 2 inactive, ABCB6 inh MLPCN 98, Vif imaging 1, Myeloid diff CP1 inactive and GFP autofluor 82*.
Screening c1cncc(-c2nc(N3CCCCCC3)c3ccccc3n2)c1 returned RAD54 branch 4, N-glyco inh 5, Myeloid diff 2 inactive, ABCB6 inh MLPCN 99 and Vif imaging -10.
`CCSC1=N/C(=C\c2ccc3c(c2)OCO3)C(=O)S1` gave RAD54 branch -10, N-glyco inh 1, Myeloid diff 2 inactive, ABCB6 inh MLPCN 80 and Vif imaging 4.
For COC(=O)c1ccccc1NC(=O)Oc1ccc(F)cc1 the results were RAD54 branch -2, N-glyco inh 4, Myeloid diff 2 inactive, ABCB6 inh MLPCN 104, Vif imaging -7, Myeloid diff CP1 inactive and GFP autofluor 0.
For Cc1cccc(NC(=O)c2ccco2)c1C the results were RAD54 branch -3, N-glyco inh 1, Myeloid diff 2 inactive, ABCB6 inh MLPCN 102, Vif imaging 0, Myeloid diff CP1 inactive and GFP autofluor 0.
For COc1ccc2c(C)nc(Nc3nc(C)cc(C)n3)nc2c1 the results were RAD54 branch 7, N-glyco inh 4, Myeloid diff 2 inactive, ABCB6 inh MLPCN 105, Vif imaging -3, Myeloid diff CP1 inactive and GFP autofluor 35*.
Screening CC(CCc1ccccc1)NC(=O)c1nnc(Cc2ccc(Cl)cc2)o1 (stereo unspecified) returned RAD54 branch -2, N-glyco inh 0, Myeloid diff 2 inactive, ABCB6 inh MLPCN 104, Vif imaging 13, Myeloid diff CP1 inactive and GFP autofluor 0.
`COc1ccc(CN2C[C@H](C)[C@H](OC)CN(C)C(=O)c3cc(NC(=O)c4nc5ccccc5s4)ccc3OC[C@@H]2C)cc1` gave RAD54 branch 12.
